# APEX1 inh – blocks human APE1 abasic DNA cleavage; P27695; 350,000 tested, 0.35% active; recombinant APE1, TAMRA/BHQ-2 abasic DNA cleavage fluorescence; Potency, µM (series often up to 65.8 µM), inactives show top-dose activity change, negative = inhibition, usual class: inhibitors; AID 2517;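 also: plate controls were vehicle for no effect and reference inhibitor for full effect; nearly all actives have a fitted effect of over 55% in size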
#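 Readout is kinetic fluorescence (ex 525, em 598 nm) from cleavage of 50 nM TAMRA/BHQ-2 THF abasic duplex by 0.75 nM APE1, compound added 15 min beforehand at RT.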
# JMJD2E inh – JMJD2E (human) inhibition | B2RXH2 | JMJD2E catalytic domain, FDH-coupled NADH fluorescence (FDH is formaldehyde dehydrogenase) | Potency, µM (titrated, usually from 57.1 µM), without a hit: top-dose activity change, negative = inhibition, usual class: inhibitors | 230,000 tested, 1.6% active | AID 2147; active = well fitted inhibition curve with a large enough effect, not every such curve was filed as active; inconclusive = small, poorly fitted or top-dose-only effect, or another doubt; inactive = no such curve, though single readings can be large or run the other way;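 also: 0% = wells with enzyme and -100% = buffer wells without enzyme; nearly all actives have a fitted effect of over 50% in size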
# L3MBTL1 inh-1 – blocks human L3MBTL1 | Q9Y468 | AlphaScreen L3MBTL1–H3K9me1 peptide binding | Potency, µM (highest dose often 57.1 µM), without a hit: top-dose activity, negative = inhibition, most hits filed as inhibitors | 230,000 tested, 0.66% active | AID 485360; also: % is scaled to controls: 0 for no effect and ±100 for the full control effect; nearly all actives have a fitted effect of over 60% in size
#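 L3MBTL1 50 nM + b-AHA-H3(1-15)K9me1 75 nM, 30 min RT; compound added, 30 min RT; streptavidin donor/Ni-chelate acceptor beads 10 ug/mL each final, 30 min RT dark; AlphaScreen read.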
# RECQ1 inh-1 – inhibitors of human RECQ1 DNA helicase; AID 2549; 240,000 tested, 0.54% active; P46063; RECQ1 DNA unwinding, red fluorescence kinetic read; Potency, µM (highest dose often 57.3 µM), for inactives: at the top dose activity, negative = inhibition, most hits filed as inhibitors;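 also: plate controls were vehicle for no effect and no enzyme for full effect; nearly all actives have a fitted effect of over 30% in size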
#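 RECQ1T1 50 nM; forked duplex (20 bp + 30-nt ss tails) 200 nM, ATP 2 mM final; pH 8.0, 2 mM MgCl2, 2.5 ug/ml poly(dI-dC); 15 min compound preincubation; discontinuous kinetic read over 2 h at RT.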
# BLM inh – blocks DNA unwinding by human BLM helicase; P54132; recombinant BLM DNA unwinding, fluorescence dequenching; Potency, µM (titrated, usually from 56.1 µM), for the others: at the top dose activity change, negative = inhibition, usual class: inhibitors; 350,000 tested, 0.2% active; AID 2528;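 also: plate controls were vehicle for no effect and no enzyme for full effect; nearly all actives have a fitted effect of over 35% in size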
# TDP1 block – blocks human tyrosyl-DNA phosphodiesterase 1; Q9NUW8; recombinant TDP1, AlphaScreen DNA substrate cleavage; Potency, µM (doses to about 130 µM), for the others: top-dose activity change, negative = inhibition, usual class: inhibitors; 350,000 tested, 0.28% active; AID 485290; also: % is scaled to controls: 0 for no effect and ±100 for the full control effect; nearly all actives have a fitted effect of over 40% in size
# Target sequence (Q9NUW8 whole entry, looked up): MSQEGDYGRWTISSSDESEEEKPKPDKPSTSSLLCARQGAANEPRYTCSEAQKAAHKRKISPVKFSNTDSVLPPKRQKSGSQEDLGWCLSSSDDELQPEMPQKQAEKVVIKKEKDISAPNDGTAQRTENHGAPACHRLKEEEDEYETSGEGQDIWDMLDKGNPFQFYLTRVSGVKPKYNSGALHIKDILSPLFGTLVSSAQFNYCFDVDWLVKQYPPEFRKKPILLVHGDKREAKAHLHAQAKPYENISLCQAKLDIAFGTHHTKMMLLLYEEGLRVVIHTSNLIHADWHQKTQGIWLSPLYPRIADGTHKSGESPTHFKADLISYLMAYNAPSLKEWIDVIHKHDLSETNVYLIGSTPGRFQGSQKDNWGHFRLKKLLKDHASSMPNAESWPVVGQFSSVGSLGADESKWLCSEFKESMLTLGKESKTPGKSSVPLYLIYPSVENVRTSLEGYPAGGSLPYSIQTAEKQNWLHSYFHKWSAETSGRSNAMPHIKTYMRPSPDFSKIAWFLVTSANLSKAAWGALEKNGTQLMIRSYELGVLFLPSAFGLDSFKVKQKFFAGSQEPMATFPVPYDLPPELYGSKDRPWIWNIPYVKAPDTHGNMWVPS
#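 Enzyme-compound mixtures sat 15 min at room temperature, followed by a 5 min reaction with 15 nM final substrate and 10 min with AlphaScreen beads. Recombinant human Tdp1 was used at 1 nM final.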
# RECQ1 inh conf – confirmation of human RECQ1 helicase inhibitors. shares compounds with RECQ1 inh-1. 610 tested, 28% active. Potency, µM (highest dose often 229 µM), for inactives: top-dose activity change, negative = inhibition, most hits filed as inhibitors. RECQ1 helicase DNA unwinding, fluorescence; also: % is scaled to controls: 0 for no effect and ±100 for the full control effect; nearly all actives have a fitted effect of over 45% in size
# ADP FP counter – counter-screen for RECQ1 inhibitors: ADP displacement. shares compounds with RECQ1 inh-1. ADP fluorescence polarization displacement counterscreen. Potency, µM (series often up to 228 µM), for the others: at the highest dose activity change, negative = inhibition, hits mostly inhibitors. 530 tested, 27% active. AID 2711; also: % is scaled to controls: 0 for no effect and ±100 for the full control effect; nearly all actives have a fitted effect of over 45% in size
# RECQ1 inh-2 – confirmation of human RECQ1 helicase inhibitors. shares compounds with RECQ1 inh-1. recombinant RECQ1 DNA unwinding, red fluorescence. Potency, µM (top dose mostly 119 µM), for inactives: top-dose activity, negative = inhibition, most hits filed as inhibitors. 1,100 tested, 15% active; also: % is scaled to controls: 0 for no effect and ±100 for the full control effect; nearly all actives have a fitted effect of over 50% in size
# L3MBTL1 inh-2 – validation of human L3MBTL1 methyl-lysine binding inhibitors. L3MBTL1 methyl-lysine binding inhibition, biochemical qHTS. Potency, µM, hits mostly inhibitors. 500 tested, 91% active. shares compounds with L3MBTL1 inh-1; also: nearly all actives have a fitted effect of over 70% in size
# AlphaScreen ctr2 – interferes with AlphaScreen signal in L3MBTL1 counterscreen; Potency, µM (titrated, usually from 57.1 µM), for the others: at the highest dose activity change, negative = inhibition, most hits filed as inhibitors; 500 tested, under 10 active; shares compounds with L3MBTL1 inh-1; AID 602224; AlphaScreen counterscreen, signal inhibition; also: 0% is about no effect
# The depositor's hits bear a star; i = inactive; u = inconclusive; x = no result shown; ! = not active in a repeat; [ ] = remark or other dose. The sample as a whole holds a higher share of hits than the screen did. Unless noted, calls follow the shape of the dose curve; as a rule, active = well fitted curve in the direction sought with a large enough effect; inconclusive = small, poorly fitted or top-dose-only effect, or another doubt; inactive = no such curve, though single readings can be large; an effect the other way counts as inactive or inconclusive. Potency is read from the fitted curve at half-maximal effect.
SMILES,APEX1 inh,JMJD2E inh,L3MBTL1 inh-1,RECQ1 inh-1,BLM inh,TDP1 block,RECQ1 inh-2,L3MBTL1 inh-2,AlphaScreen ctr2,others
Cc1ccc(SCC(=O)Nc2cccc(C)c2)cc1,-2%,0%,33%,25µM*,0%,-7%,-12%,x,x,
O=C(/C=C/c1ccccc1)c1ccccc1,17%,-2%,2%,u,-13%,6%,x,x,x,
CCOC(=O)C1CCN(C(=O)Cn2nc(CC)n3c(cc4sccc43)c2=O)CC1,x,x,x,x,-1%,-2%,x,x,x,
Cc1[nH]n(-c2ccccc2)c(=O)c1C=Nc1cnc2ccccc2c1,-6%,u,x,-16%,-6%,6%,x,x,x,
COc1ccc(C2Nc3ccccc3C(=O)N2Cc2ccccc2)cc1COc1ccc(NC(=O)c2ccccc2)cc1 (centres undefined),x,x,x,x,x,0%,x,x,x,
CCN(CC)S(=O)(=O)c1ccc(N2CCOCC2)c(NC(=O)c2c3c(nc4ccccc24)CCC3)c1,u,5%,28µM*,16µM*,-19%,-9%,u,8.4*,0%,
CCCCN(C(=O)c1cccc(-n2cccc2)c1)c1c(N)n(Cc2ccccc2)c(=O)[nH]c1=O,2.7µM*,x,20µM*,x,x,x,x,4.2*,-29%,
Cc1ccc(-n2c(C)nc3oc4ccccc4c(=O)c3c2=O)cc1,4%,1%,40µM*,4%,0%,0%,x,27*,-2%,
O=C(C1=C(O)C(=O)N(c2nc3ccc(Cl)cc3s2)C1c1ccco1)c1ccco1 (centres undefined),-13%,x,20µM*,x,x,-2%,x,6*,-4%,
C=CCn1c(C)cc(C(=O)Cn2ncc(Cl)c(Cl)c2=O)c1C,u,-2%,14µM*,10µM*,-24%,-3%,-22%,u,0%,
Cc1c(N2C(=O)CS/C2=N\N=C\c2ccccc2O)c(=O)n(-c2ccccc2)n1C,-7%,-6%,-8%,i,-4%,1%,x,x,x,RECQ1 inh conf=19%;ADP FP counter=-23%
Cc1cc2cc(CNC(=O)c3ccc(S(=O)(=O)N4CCCC4)cc3)ccc2n1C,-5%,u,-8%,u,-12%,4%,-6%,x,x,
O=C(CNC(=O)c1ccc([N+](=O)[O-])cc1)OC(C(=O)Nc1cc(C(F)(F)F)ccc1Cl)c1ccccc1 (centres undefined),x,x,x,x,x,1%,x,x,x,
Cc1ccc(C)c(NC(=O)CN(C)C(=O)c2cccc(-n3cccc3)c2)c1,3µM*,x,8.9µM*,x,x,3%[0.505 µM],x,2.7*,u,
O=C(CSC(=S)N1CCCC1)Nc1cc2c(cc1Br)OCCO2,-7%,x,x,x,-4%,4%[56.1 µM],x,x,x,
Cc1ccc(C(CCN(Cc2ccccc2)C(=O)c2ccco2)c2ccco2)cc1 (centres undefined),-12%,-12%,25µM*,20µM*,u,-3%,u,21*,-3%,RECQ1 inh conf=50µM*;ADP FP counter=24%[91.9 µM]

# Screening data deposited in PubChem BioAssay by National Center for Advancing Translational Sciences (NCATS).
